# HT1080-NT tox: qHTS for induction of synthetic lethality in tumor cells producing 2HG: qHTS for the HT-1080-NT fibrosarcoma cell line; AID 686970, 2013; 360,000 compounds, 1.6% hits; Potency, µM (top dose mostly 46.1 µM), inactives show top-dose activity, negative = less viability, hits mostly cytotoxic; HT-1080-NT fibrosarcoma viability, CellTiter-Glo ATP luminescence, 48 h;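 further: NT is the 2HG producing partner of a matched IDH1 knockdown line; potency means the concentration at half of the fitted maximal effect; 0% = DMSO-treated cells and -100% = media-only wells without cells; nearly all actives have a fitted effect of over 55% in size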
#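 A 48-hour cytotoxicity screen used HT-1080-NT cells plated 2 hours before compound delivery. ATP-based CellTiter-Glo luminescence measured viability, normalized to DMSO and no-cell controls.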
# HT1080 IDH1KD tx: qHTS for induction of synthetic lethality in tumor cells producing 2HG: qHTS for the HT-1080-IDH1KD cell line; HT-1080 IDH1 knockdown viability, ATP luminescence, 48 h; Potency, µM (series often up to 46.1 µM), for inactives: at the top dose activity, negative = toxicity, actives largely listed as cytotoxic; 360,000 compounds, 2% hits; AID 686971, 2013;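 further: potency means the concentration at half of the fitted maximal effect; 0% = DMSO wells and -100% = cell-free medium wells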
#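 Knockdown cells (IDH1KD HT-1080) received compounds 2 h after plating at 750 cells/well and were kept 48 h at 37 °C in 5% FBS RPMI. A CellTiter-Glo luminescence read gave % activity for curve fitting.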
# DT40 TDP1 no CPT: qHTS for Inhibitors of human tyrosyl-DNA phosphodiesterase 1 (TDP1): qHTS in cells in absence of CPT; DT40 Tdp1-/- hTDP1 cells, no CPT, ATP luminescence, 48 h; Potency, µM (titrated, usually from 46.2 µM), inactives show at the top dose activity change, negative = growth inhibition, usual class: inhibitors; 420,000 compounds, 15% hits; further: potency means the concentration at half of the fitted maximal effect; nearly all actives have a fitted effect of over 55% in size
#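 Chicken DT40 Tdp1-/- cells stably complemented with human TDP1 were seeded at 400 cells/well with DMSO in place of 20 nM camptothecin. After compound pinning, cells grew at least 48 hr at 37 °C; viability read by CellTiter-Glo luminescence.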
# IL-1B inflam inh: qHTS for Inhibitors of Inflammasome Signaling: IL-1-beta AlphaLISA Primary Screen | THP-1 LPS/ATP IL-1B secretion, AlphaLISA, 16 h; active compounds read low | activity change, % at 57.5 µM | 360,000 compounds, 4.7% hits; in the data active means activity change below about -50%; inconclusive means mostly about -30% to -49%
#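 THP-1 cells pretreated 1 hr with compounds (up to 57.5 uM final), then stimulated with LPS (250 ng/mL final) plus ATP (1.25 mM final); secreted IL-1B measured by AlphaLISA after 16 hr, decreased signal indicating inhibition.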
# DT40 TDP1 CPT: qHTS for Inhibitors of human tyrosyl-DNA phosphodiesterase 1 (TDP1): qHTS in cells in presence of CPT; chicken DT40 Tdp1-/-;hTDP1 cells + 20 nM CPT, ATP luminescence, 48 h; Potency, µM (doses to about 46.2 µM), inactives show top-dose activity change, negative = growth inhibition, actives largely listed as inhibitors; 420,000 compounds, 12% hits; AID 686979, 2013; further: potency means the concentration at half of the fitted maximal effect; nearly all actives have a fitted effect of over 55% in size
#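 Cell growth measured by CellTiter-Glo luminescence after a minimum 48 h, 37 C compound exposure with 20 nM CPT in Tdp1-knockout DT40 cells stably expressing hTDP1, seeded 400/well; qHTS titration format.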
# * = called active by the depositor; ? = inconclusive; nt = no result shown; [ ] = remark or other dose. In the library only some 19% were active in any assay of this set; here they are far more common. Unless noted, the call rests on the fitted dose curve; in most records, active means well fitted curve in the direction sought with a large enough effect; inconclusive means small, poorly fitted or top-dose-only effect, or another doubt; inactive means no such curve, though single readings can be large; an effect the other way counts as inactive or inconclusive. Unless noted, on the % scale 0 is the no-effect control and ±100 the full control effect.
SMILES,HT1080-NT tox,HT1080 IDH1KD tx,DT40 TDP1 no CPT,IL-1B inflam inh,DT40 TDP1 CPT
CCOC(=O)N1CCN(C(=O)c2ccc(CN(c3ccccc3)S(C)(=O)=O)cc2)CC1,4.9%,10.9%,-27.9%,-11.5,-18.6%
O=C(Nc1ccc(N2CCCC2)c(Cl)c1)c1ccc2c(c1)OCCO2,-0.7%,-5.8%,20.6µM*,-64.2*,?
COc1ccc(OCc2cc(=O)c3ccc4c(c3o2)C=CC(C)(C)O4)cc1OC,7.3%,-2.4%,?,-12.3,16.4µM*
COc1ccc(C2C(CN3CCOCC3)C(=O)N2c2ccccc2)cc1 (configuration not stated),8.1%,0.0%,?,15.1,-2.8%
CC(C)CN(CCNC(=O)c1cc(-c2cccs2)nc2ccccc12)CC(C)C,nt,nt,?,nt,2.9%
COC(=O)c1ccc2nc(-c3ccccc3)c(Cc3ccccc3OC)n2c1,-2.1%,-8.7%,16.4µM*,-10.3,18.4µM*
C#CCOCCOCCOCCNc1nc(N2CCN(C(=O)CCCCCCCCCCNC(=O)Cn3cc(C[C@@H](C)O)nn3)CC2)nc(N2CCN(C(=O)CCCCCCCCCCNC(=O)[C@H](CCCN=C(N)N)n3cc(C[C@@H](C)CC)nn3)CC2)n1,?,?,16.4µM*,-96.9*,?
CCC(CC)C(C(=O)NCc1ccccc1)N1CCN(c2cccc(C)c2C)CC1 (configuration not stated),15.3%,5.2%,5.8µM*,-5.2,6.51µM*
COc1cc(/C=C/C(=O)Nc2ccc(S(=O)(=O)Nc3onc(C)c3C)cc2)cc(OC)c1OC,1.8%,5.2%,-2.3%,-11.8,8.8%
COc1ccc(OC)c(NC(=O)Nc2nc(CN)cs2)c1,2.3%,2.7%,?,-7.7,?
CCOC(=O)C(Cc1ccccc1)NC(=O)CCc1nnc2ccc(N3CCCC3)nn12 (configuration not stated),-2.1%,4.5%,-22.1%,-5.6,?
CCCS(=O)(=O)c1nc(S(=O)(=O)c2ccc(C)cc2)c(NCC(C)C)s1,nt,nt,20.6µM*,nt,?
Cc1nn(C)c(C(=O)N2CCN(C(=O)c3ccco3)CC2)c1Br,8.0%,5.0%,-5.4%,18.0,3.9%
CC(C)Oc1ccccc1NC(=O)CSc1nccn1C,14.4%,15.0%,-13.4%,-0.1,-10.0%
N#CC(=C(O)COC(=O)CCC1CCCCC1)c1nc2ccccc2[nH]1,8.5%,16.5%,5.17µM*,-98.5*,5.8µM*
CCOc1ccc(C(=O)CCN2CCCCC2)cc1,?,-22.1%,?,-5.7,20.6µM*
CC1=C(C(=O)N(C(C)C)C(C)C)CC(CC(=O)NCCCCc2ccccc2)C(=O)N1Cc1ccccc1 (configuration not stated),2.1%,-11.3%,23.1µM*,0.0,?
O=C(O)CCCNC(=O)/C(=C\c1ccc(Cl)cc1)NC(=O)c1ccccc1Br,5.1%,6.6%,1.1%,18.8,-21.1%
Cc1cccc(-c2noc(-c3ccccc3OCC(=O)Nc3ccc([N+](=O)[O-])cc3)n2)c1,nt,nt,4.8%,nt,-1.5%
COCCn1c(=O)c(-c2ccc(Cl)cc2)nc2cnc(Nc3ccccc3)nc21,nt,nt,17.4%,nt,13.1%
Cc1ccc(/C([O-])=C(/C(=S)NCc2ccc3c(c2)OCO3)[n+]2ccc(N(C)C)cc2)c(C)c1,-4.4%,-3.7%,?,-68.2*,?
COc1ccc(CCN2C(=O)c3[nH]nc(-c4ccccc4O)c3C2c2cccc(O)c2)cc1OC (configuration not stated),?,?,?,-29.4,-0.5%
COc1ccccc1NC(=O)Nc1nc(C(C)(C)C)cs1,?,-27.8%,-22.9%,-83.1*,16.4µM*
